The source of these data is PubChem BioAssay (NCI).

Structures are written as SMILES. “And” between values parts separate entries of the source, which are not always exact repeats. Equal values may be shown once. The panel holds about 83,000 compounds, 20% with a hit somewhere; the sample as a whole holds those more often.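 Growth was measured after 48 h exposure to one concentration of compound in 96-well plates. Values under 10 count as active.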 The source made the active and inactive calls.

Test systems include DU-145 prostate; K-562 leukemia; MALME-3M melanoma; MDA-MB-231 breast; RXF 393 renal; SF-268 CNS; SF-295 CNS; SF-539 CNS; UACC-257 melanoma; M14 melanoma; HCT-15 colon; HT29 colon; SNB-75 CNS; SNB-19 CNS; U251 CNS; PC-3 prostate; SK-MEL-5 melanoma; UACC-62 melanoma; LOX IMVI melanoma; SK-MEL-28 melanoma.
Common to all, as to assay: NCI-60 one-dose screen, 48 h (100 = growth as untreated, 0 = no growth, -100 = all killed)
Common to all, as to details: 10 µM unless noted

As to `O=C1C=CC(=CC=C2N(Cc3ccc4ccccc4c3)c3ccccc3N2Cc2ccc3ccccc3c2)C=C1`, the growth is 43.2% (inactive) and 32.7% (inactive) in the assay with DU-145 prostate; 13.5% (inactive) and 6.33% (active) with K-562 leukemia; 4.02% (active) and 3.15% (active) in the assay with MALME-3M melanoma; -40.7% (active) and -24.6% (active) with MDA-MB-231 breast; 31.6% (inactive) and 30.9% (inactive) in the assay with RXF 393 renal; 67.5% (inactive) and 56.8% (inactive) in the assay on SF-268 CNS. Further, the growth in the assay on SF-295 CNS is 39.3% (inactive) and 58.2% (inactive); in the assay on SF-539 CNS it was 15.5% (inactive) and 16.9% (inactive); in the assay on UACC-257 melanoma, -0.845% (active) and 20.9% (inactive); in the assay on M14 melanoma, 20.8% (inactive) and 29.8% (inactive); in the assay with HCT-15 colon, 94.7% (inactive) and 95.3% (inactive); in the assay on HT29 colon it was 15.1% (inactive) and 13.2% (inactive). Moreover, the growth with SNB-75 CNS is 39.6% (inactive) and 26.9% (inactive); with SNB-19 CNS, 8.3% (active) and 11.1% (inactive); in the assay with U251 CNS it was 17.4% (inactive) and 17.6% (inactive); with PC-3 prostate it was 18.6% (inactive) and 16.6% (inactive); in the assay on SK-MEL-5 melanoma, -64.3% (active) and -51.3% (active); with UACC-62 melanoma, 2.32% (active) and 11.9% (inactive). Also, the growth in the assay on LOX IMVI melanoma was 14.8% (inactive) and 19.6% (inactive); with SK-MEL-28 melanoma, 16.7% (inactive) and 20.5% (inactive).
On to `Oc1cncc(-c2ccc3ncnc(N4CCc5cc(F)c(Cl)cc54)c3c2)c1`, for which the growth is 49% (inactive) in the assay with DU-145 prostate; 65% (inactive) with K-562 leukemia; 70.8% (inactive) with MALME-3M melanoma; 46.5% (inactive) in the assay on MDA-MB-231 breast; 46.4% (inactive) in the assay on RXF 393 renal; 45.1% (inactive) in the assay on SF-268 CNS. For the same molecule, the growth was 57.6% (inactive) in the assay on SF-295 CNS; 56% (inactive) in the assay on SF-539 CNS; 90.9% (inactive) in the assay on UACC-257 melanoma; 78% (inactive) in the assay with M14 melanoma; 66.3% (inactive) in the assay on HCT-15 colon; 57.8% (inactive) with HT29 colon. The growth was 25.6% (inactive) in the assay with SNB-75 CNS; 38.6% (inactive) with SNB-19 CNS; 39.1% (inactive) in the assay on U251 CNS; 57.4% (inactive) in the assay on PC-3 prostate; 78.5% (inactive) in the assay with SK-MEL-5 melanoma; 71.8% (inactive) in the assay with UACC-62 melanoma. Besides, the growth in the assay with LOX IMVI melanoma was 38.8% (inactive); in the assay on SK-MEL-28 melanoma, 77.6% (inactive).
For `O=C(CSc1nc2sc3c(c2c(=O)n1-c1ccc(Cl)cc1)CCCC3)NNC(=O)c1ccc(Br)cc1`, the growth in the assay on DU-145 prostate was 97.4% (inactive); with K-562 leukemia, 55.5% (inactive); in the assay on MALME-3M melanoma it was 69.2% (inactive); with MDA-MB-231 breast, 25.6% (inactive); with RXF 393 renal, 76% (inactive); with SF-268 CNS, 84.9% (inactive). Also, the growth in the assay with SF-295 CNS was 84.1% (inactive); with SF-539 CNS, -29.5% (active); in the assay on UACC-257 melanoma, 98.6% (inactive); with M14 melanoma, 71.9% (inactive); with HCT-15 colon, 73.9% (inactive); with HT29 colon, 100% (inactive). Besides, the growth in the assay on SNB-75 CNS is 82.7% (inactive); with SNB-19 CNS, 24.8% (inactive); with U251 CNS, 26.6% (inactive); with PC-3 prostate it was 71.8% (inactive); with SK-MEL-5 melanoma, 74.2% (inactive); in the assay with UACC-62 melanoma, 36.6% (inactive). Moreover, the values for the growth in the assay on LOX IMVI melanoma and in the assay on SK-MEL-28 melanoma were 52.1% (inactive) and 78.8% (inactive), respectively.
As for `CN1C(=O)C2(C(C#N)=C(c3ccc(Cl)cc3)Nc3c2c(-c2ccccc2)nn3-c2ccccc2)c2ccccc21` (stereo not given), the growth in the assay on DU-145 prostate was 93.6% (inactive); in the assay on K-562 leukemia, 40.8% (inactive); in the assay on MALME-3M melanoma it was 78.9% (inactive); in the assay on MDA-MB-231 breast, 46.1% (inactive); in the assay on RXF 393 renal, 77% (inactive); in the assay on SF-268 CNS it was 93.5% (inactive). Further, the growth is 77.4% (inactive) in the assay on SF-295 CNS; -85.3% (active) in the assay with SF-539 CNS; 112% (inactive) in the assay with UACC-257 melanoma; 77.2% (inactive) in the assay with M14 melanoma; 87.6% (inactive) in the assay with HCT-15 colon; 85.2% (inactive) in the assay with HT29 colon. Further, the growth was 69.4% (inactive) in the assay with SNB-75 CNS; 87% (inactive) in the assay with SNB-19 CNS; 102% (inactive) with U251 CNS; 85.8% (inactive) in the assay on PC-3 prostate; 88.1% (inactive) in the assay with SK-MEL-5 melanoma; 69.5% (inactive) with UACC-62 melanoma. Besides, the growth was 55.3% (inactive) in the assay with LOX IMVI melanoma and 94.2% (inactive) in the assay on SK-MEL-28 melanoma.
For the molecule `O=[N+]([O-])c1cccc(-c2nnc3c(/C=C/c4ccc(F)cc4)nc4ccccc4n23)c1`, the growth was 98.7% (inactive) in the assay with DU-145 prostate; 87% (inactive) in the assay with K-562 leukemia; 95.7% (inactive) with MALME-3M melanoma; 94.6% (inactive) with MDA-MB-231 breast; 77.2% (inactive) with RXF 393 renal; 87.5% (inactive) in the assay with SF-268 CNS. Besides, the growth with SF-295 CNS is 80.8% (inactive); in the assay with SF-539 CNS, 66.9% (inactive); in the assay with UACC-257 melanoma, 107% (inactive); in the assay with M14 melanoma, 108% (inactive); with HCT-15 colon, 85.8% (inactive); in the assay on HT29 colon it was 98.5% (inactive). In addition, the growth is 54.1% (inactive) in the assay with SNB-75 CNS; 92.5% (inactive) with SNB-19 CNS; 95.9% (inactive) with U251 CNS; 103% (inactive) in the assay with PC-3 prostate; 90.9% (inactive) in the assay with SK-MEL-5 melanoma; 85.1% (inactive) in the assay with UACC-62 melanoma. Moreover, the figures for the growth in the assay with LOX IMVI melanoma and with SK-MEL-28 melanoma were 98.5% (inactive) and 107% (inactive), respectively.
Regarding `COc1cncc(-c2ccc3ncnc(N4CCc5ccc(Cl)cc54)c3c2)c1`, the growth in the assay with DU-145 prostate is 24.6% (inactive); in the assay on K-562 leukemia, 12.6% (inactive); with MALME-3M melanoma it was 44.2% (inactive); with MDA-MB-231 breast, 29.4% (inactive); in the assay on RXF 393 renal it was -18.1% (active); in the assay on SF-268 CNS, 46.7% (inactive). Moreover, the growth in the assay with SF-295 CNS was 20.3% (inactive); with SF-539 CNS, 33.2% (inactive); with UACC-257 melanoma, 63.5% (inactive); in the assay with M14 melanoma, -52.4% (active); in the assay on HCT-15 colon, 11.9% (inactive); in the assay on HT29 colon, 31.4% (inactive). Further, the growth in the assay on SNB-75 CNS was 24.3% (inactive); with SNB-19 CNS it was 35.9% (inactive); with U251 CNS it was 51% (inactive); with PC-3 prostate, 6.75% (active); in the assay on SK-MEL-5 melanoma, -16.7% (active); in the assay on UACC-62 melanoma, 16.3% (inactive). Further, the growth in the assay with LOX IMVI melanoma is 6.64% (active); with SK-MEL-28 melanoma it was 48.6% (inactive).
Turning to `COc1ccc(-c2nc3ccc(-c4nnc(SCc5ccccc5)o4)cc3[nH]2)cc1OC`, the growth in the assay with DU-145 prostate was 17.2% (inactive); in the assay with K-562 leukemia, 56.8% (inactive); in the assay with MALME-3M melanoma, 15.9% (inactive); in the assay on MDA-MB-231 breast, -34.4% (active); with RXF 393 renal, -34.1% (active); in the assay on SF-268 CNS, 35.2% (inactive). The growth was 55.4% (inactive) with SF-295 CNS; -44.5% (active) with SF-539 CNS; 78.4% (inactive) in the assay on UACC-257 melanoma; 40.7% (inactive) in the assay on M14 melanoma; 35.6% (inactive) with HCT-15 colon; 52.9% (inactive) in the assay with HT29 colon. In addition, the growth is -54.2% (active) in the assay on SNB-75 CNS; 28.1% (inactive) with SNB-19 CNS; 0.298% (active) in the assay with U251 CNS; 50.9% (inactive) with PC-3 prostate; 39.7% (inactive) in the assay on SK-MEL-5 melanoma; 0.287% (active) in the assay on UACC-62 melanoma. Further, the growth is 7.48% (active) in the assay on LOX IMVI melanoma and 30.6% (inactive) in the assay with SK-MEL-28 melanoma.
